TDP1 cell CPT: qHTS for Inhibitors of human tyrosyl-DNA phosphodiesterase 1 (TDP1): qHTS in cells in presence of CPT. Potency, µM (titrated, usually from 46.2 µM), without a hit: top-dose activity change, negative = growth inhibition, usual class: inhibitors. hit rate 12% among 420,000. chicken DT40 Tdp1-/-;hTDP1 cells + 20 nM CPT, ATP luminescence, 48 h; note: potency is the fitted concentration of half-maximal effect; nearly all actives have a fitted effect of over 55% in size
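Chicken DT40 Tdp1-/- cells stably complemented with human TDP1 were seeded at 400 cells/well in medium containing 20 nM camptothecin, exposed to pin-transferred compounds, and grown at 37 °C for at least 48 hr. Viability was read as ATP luminescence.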
DT40 TDP1 no CPT: qHTS for Inhibitors of human tyrosyl-DNA phosphodiesterase 1 (TDP1): qHTS in cells in absence of CPT | Potency, µM (highest dose often 46.2 µM), without a hit: at the highest dose activity change, negative = growth inhibition, actives largely listed as inhibitors | AID 686978, 2013 | DT40 Tdp1-/- hTDP1 cells, no CPT, ATP luminescence, 48 h | hit rate 15% among 420,000; note: potency is the fitted concentration of half-maximal effect; nearly all actives have a fitted effect of over 55% in size
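No-CPT arm: Tdp1-/-;hTDP1 DT40 cells (400/well) plus compounds, incubated ≥48 hr at 37 °C. Readout CellTiter-Glo luminescence.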
ELG1 repair inh: qHTS screen for small molecules that inhibit ELG1-dependent DNA repair in human embryonic kidney (HEK293T) cells expressing luciferase-tagged ELG1; HEK293T ELG1-luciferase reporter, luminescence, 16 h; DNA damage induced by 5-fluorouridine; Potency, µM (highest dose often 46.1 µM), for the others: at the top dose activity change, negative = inhibition, hits mostly inhibitors; hit rate 2.3% among 330,000; AID 504467, 2011; note: potency is the fitted concentration of half-maximal effect; nearly all actives have a fitted effect of over 55% in size
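In this reporter screen, reduction of luminescence relative to DMSO vehicle indicated activity. Compounds and 5-fluorouridine were added together to 2,000 cells per well, incubated for 16 hr at 37 °C, then developed with ONE-Glo.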
IL-1B inflam inh: qHTS for Inhibitors of Inflammasome Signaling: IL-1-beta AlphaLISA Primary Screen; THP-1 LPS/ATP IL-1B secretion, AlphaLISA, 16 h; active compounds read low; activity change, % at 57.5 µM; hit rate 4.7% among 360,000; AID 743279, 2014; in the data active = activity change below about -50%; inconclusive = mostly about -30% to -49%
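THP-1 cells pretreated 1 hr with compounds (up to 57.5 uM final), then stimulated with LPS (250 ng/mL final) plus ATP (1.25 mM final); secreted IL-1B measured by AlphaLISA after 16 hr, decreased signal indicating inhibition.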
Gal4-VP16 FLuc: VP16 counterscreen qHTS for inhibitors of ROR gamma transcriptional activity. Drosophila S2 Gal4-VP16 UAS-luciferase, luminescence, 20 h. Potency, µM (series often up to 53.6 µM), for inactives: at the highest dose activity, negative = inhibition, usual class: inhibitors. hit rate 3.5% among 310,000. AID 2546, 2010;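 note: Gal4-VP16 expression switched on by copper sulfate through the metallothionein promoter; potency is the fitted concentration of half-maximal effect; nearly all actives have a fitted effect of over 50% in size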
RORgamma inh: qHTS for inhibitors of ROR gamma transcriptional activity; AID 2551, 2010; Potency, µM (titrated, usually from 53.6 µM), without a hit: at the highest dose activity change, negative = inhibition, actives largely listed as inhibitors; Nuclear receptor ROR-gamma (Mus musculus), P51450; Drosophila S2 Gal4-RORgamma UAS-luciferase reporter, 20 h; hit rate 5.4% among 310,000; note: potency is the fitted concentration of half-maximal effect; nearly all actives have a fitted effect of over 60% in size
Target sequence (P51450 whole entry, looked up, the tested form may be a part): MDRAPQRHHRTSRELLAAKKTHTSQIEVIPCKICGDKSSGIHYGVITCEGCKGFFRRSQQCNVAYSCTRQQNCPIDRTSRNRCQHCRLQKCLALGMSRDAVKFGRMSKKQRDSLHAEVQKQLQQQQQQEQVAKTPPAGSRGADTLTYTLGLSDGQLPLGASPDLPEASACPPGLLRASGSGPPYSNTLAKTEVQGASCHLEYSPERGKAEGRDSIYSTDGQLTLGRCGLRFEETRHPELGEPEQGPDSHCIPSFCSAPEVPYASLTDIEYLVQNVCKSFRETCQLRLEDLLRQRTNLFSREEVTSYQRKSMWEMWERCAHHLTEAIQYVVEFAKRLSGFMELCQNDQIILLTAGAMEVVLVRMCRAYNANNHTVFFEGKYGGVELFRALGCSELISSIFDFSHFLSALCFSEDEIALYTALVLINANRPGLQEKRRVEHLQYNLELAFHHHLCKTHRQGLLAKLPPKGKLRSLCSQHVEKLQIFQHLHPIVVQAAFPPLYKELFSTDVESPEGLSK
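Stable Schneider cell line, Gal4 DNA-binding domain fused to ROR gamma, UAS-luciferase. Cmpd 1 hr RT → CuSO4 700 uM final → 20 hr RT → luciferase reagent 10 min → luminescence.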
Numbers without * were called inactive; [ ] = dose if it differs, or a comment. The list is not random: actives were taken first. Their share in the collection is about 21%. Unless noted, calls come from the whole dose curve; as a rule, active = well fitted curve in the direction sought with a large enough effect; inconclusive = small, poorly fitted or top-dose-only effect, or another doubt; inactive = no such curve, though single readings can be large; an effect the other way counts as inactive or inconclusive. % is set by controls: 0 for no effect and ±100 for the full control effect.

What do the screens show for `CCOC(=O)c1cc2c(ccn2C)n1CC(=O)N1CCN(c2cccc(C(F)(F)F)c2)CC1`?
TDP1 cell CPT: 16µM*; DT40 TDP1 no CPT: 16µM*; ELG1 repair inh: 0%; IL-1B inflam inh: -1; Gal4-VP16 FLuc: -4%; RORgamma inh: 9%

What do the screens show for `NC(=O)CCCCC1CCSS1` (stereo not given)?
TDP1 cell CPT: 7%; DT40 TDP1 no CPT: -3%; Gal4-VP16 FLuc: 8%; RORgamma inh: 0%[10 µM]

How did CCc1nc2sc3c(N4CCC(C)CC4)ncnc3c2c2c1CCCC2 do in these assays?
TDP1 cell CPT: 5%; DT40 TDP1 no CPT: 6%

Results for Cc1noc(C)c1-c1nc(NCCN2CCOCC2)c2ccccc2n1 ?
TDP1 cell CPT: -3%; DT40 TDP1 no CPT: -6%; Gal4-VP16 FLuc: 6%; RORgamma inh: -41%

What do the screens show for `Cc1ccccc1CSCC(=O)NCCSc1ccccn1`?
TDP1 cell CPT: 4%; DT40 TDP1 no CPT: 1%; ELG1 repair inh: 22%; IL-1B inflam inh: 26; Gal4-VP16 FLuc: 2%; RORgamma inh: 15%

How did CC(=O)N1N=C(c2ccc3ccccc3c2)OC12CCCC2 do in these assays?
TDP1 cell CPT: 21µM*; DT40 TDP1 no CPT: inconclusive; ELG1 repair inh: -13%; IL-1B inflam inh: 4; Gal4-VP16 FLuc: -1%; RORgamma inh: 18%

Results for O=C(NCCOCCn1c(=O)oc2ccccc21)Nc1ccc(F)cc1F ?
TDP1 cell CPT: 10µM*; DT40 TDP1 no CPT: 12µM*

What do the screens show for `COc1ccccc1CNc1cc(C)ccn1`?
TDP1 cell CPT: inconclusive; DT40 TDP1 no CPT: -27%; ELG1 repair inh: -1%; IL-1B inflam inh: -24; Gal4-VP16 FLuc: 4%; RORgamma inh: -25%[1.91 µM]

What do the screens show for `COC(=O)N=Nc1c(O)n(Cc2ccccc2)c2ccccc12`?
TDP1 cell CPT: -23%; DT40 TDP1 no CPT: inconclusive; ELG1 repair inh: inconclusive; IL-1B inflam inh: -10; Gal4-VP16 FLuc: 0%; RORgamma inh: -5%

What do the screens show for `COc1ccc(-c2cc(NC=O)c3ncc(-c4cccc(C(=O)N(C)C)c4)n3c2)cn1`?
TDP1 cell CPT: 23µM*; DT40 TDP1 no CPT: 16µM*; IL-1B inflam inh: -8

What do the screens show for `S=C(NCc1cccc(Cl)c1)NCc1ccco1`?
TDP1 cell CPT: -10%; DT40 TDP1 no CPT: 10%; ELG1 repair inh: -3%; IL-1B inflam inh: inconclusive; Gal4-VP16 FLuc: inconclusive; RORgamma inh: -107%

How did CCc1c(C(=O)N/N=C/c2ccc(OCc3ccc(F)cc3)c(OC)c2)nnn1-c1nonc1N do in these assays?
TDP1 cell CPT: 23µM*; DT40 TDP1 no CPT: 5.8µM*; ELG1 repair inh: -11%; IL-1B inflam inh: 18; Gal4-VP16 FLuc: -1%; RORgamma inh: inconclusive

What do the screens show for `Cc1ccc(OCc2nc(-c3ccc(C(=O)NCc4ccc(OC(C)C)cc4)cc3)oc2C)cc1`?
TDP1 cell CPT: inconclusive; DT40 TDP1 no CPT: 21µM*

Results for C=CCC1C=CC(Oc2ccc(F)cc2C)C(CO)O1 (stereo not given) ?
Gal4-VP16 FLuc: 27%[10 µM]; RORgamma inh: 23%[10 µM]

What do the screens show for `Cc1cc(C(=O)Nn2c(C3CCCCC3)nc3ccccc3c2=O)ccc1[N+](=O)[O-]`?
TDP1 cell CPT: inconclusive; DT40 TDP1 no CPT: inconclusive; ELG1 repair inh: -24%; IL-1B inflam inh: 51; Gal4-VP16 FLuc: -16%; RORgamma inh: inconclusive

Results for CCCCOC(=O)CSc1nc2c(c(=O)[nH]c(=O)n2C)n1C/C=C(\C)Cl ?
TDP1 cell CPT: inconclusive; DT40 TDP1 no CPT: 16µM*; ELG1 repair inh: inconclusive; IL-1B inflam inh: 20; Gal4-VP16 FLuc: -4%; RORgamma inh: 1%

How did c1ccc2c(c1)ccc1[nH]c3c(c12)CCCC3 do in these assays?
TDP1 cell CPT: -20%; DT40 TDP1 no CPT: inconclusive; IL-1B inflam inh: -10

How did O=C(c1cc(-c2ccc(Br)cc2)on1)N1CCOCC1 do in these assays?
TDP1 cell CPT: -1%; DT40 TDP1 no CPT: -16%; ELG1 repair inh: inconclusive; IL-1B inflam inh: -25; Gal4-VP16 FLuc: inconclusive; RORgamma inh: 10µM*

What do the screens show for `CO[C@H]1COC(=O)[C@H]2CCCN2C(=O)C/C=C\[C@@H](C)[C@H](OC)COC(=O)C/C=C\[C@@H]1C`?
Gal4-VP16 FLuc: -11%[10 µM]; RORgamma inh: 33%[10 µM]

How did Cc1ccc(C(C(=O)Nc2ccc(C(C)C)cc2)N(C)C(=O)c2ccc(=O)[nH]c2)cc1 (stereo not given) do in these assays?
TDP1 cell CPT: -10%; DT40 TDP1 no CPT: 18µM*; ELG1 repair inh: inconclusive; IL-1B inflam inh: -15; Gal4-VP16 FLuc: -3%; RORgamma inh: -30%

What do the screens show for `COc1cc(C(=O)OCC(=O)NCc2ccc(F)cc2)ccc1OCC(C)C`?
TDP1 cell CPT: inconclusive; DT40 TDP1 no CPT: 16µM*; ELG1 repair inh: 2%; IL-1B inflam inh: -7

Results for CCN(Cc1ccncc1)Cc1ccc2c(c1)CN(C(=O)c1ccc(OC)cc1)CCO2 ?
TDP1 cell CPT: -1%[9.04 µM]; DT40 TDP1 no CPT: -27%

How did Cc1cccc(N2CCN(C(=O)CCn3c(=O)[nH]c4ccsc4c3=O)CC2C)c1 (stereo not given) do in these assays?
TDP1 cell CPT: inconclusive; DT40 TDP1 no CPT: 10µM*; ELG1 repair inh: inconclusive; IL-1B inflam inh: 4; Gal4-VP16 FLuc: 0%; RORgamma inh: 33%

Results for COc1ccc(-c2nc(C#N)c(NCc3ccco3)o2)cc1 ?
TDP1 cell CPT: inconclusive; DT40 TDP1 no CPT: 16µM*; ELG1 repair inh: inconclusive; IL-1B inflam inh: -27; Gal4-VP16 FLuc: -4%; RORgamma inh: 22%

Results for Cc1c2cnn(CC(=O)Nc3ccc(F)cc3F)c(=O)c2c(C)n1Cc1cccc(Cl)c1 ?
TDP1 cell CPT: -26%; DT40 TDP1 no CPT: inconclusive

Results for CCN(CC)C(=O)[C@H]1C[C@H](CC(=O)NCCc2ccccn2)C(=O)N2CCc3c([nH]c4cc(-c5ccco5)ccc34)[C@]12C ?
TDP1 cell CPT: 18µM*; DT40 TDP1 no CPT: inconclusive; ELG1 repair inh: -6%; IL-1B inflam inh: 4

Compound activity: PubChem, National Center for Advancing Translational Sciences (NCATS)
